Sampled rows, rich in hits. Any-hit rate of the full collection: about 4%.
TROY NFkB inh = TROY signaling inhibition | Q293 LMP1-TROYcd NF-kB luciferase reporter, 4 h | inhibition, % at 10 µM | 360,000 compounds, 0.98% hits | AID 1347056;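 active means compounds whose plate-normalised and pattern-corrected inhibition of the luciferase reporter signal at the single screening dose is 50% or more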
KKLEB cytotox = CF airway cell cytotoxicity counter-screen | KKLEB CF airway cells viability, ATPlite luminescence, overnight; stronger effect = lower value; cells stimulated with P. aeruginosa culture filtrate | activity change (cytotoxicity), % at 5 µM | 360,000 compounds, 0.36% hits | AID 602141;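 active means corrected activity change at or below -50% at 5 µM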
HIF-2a block = blocks HIF-2a reporter activity; 786-0 RCC cells HIF-2a reporter, luciferase luminescence, overnight; inhibition, % at 18.8 µM; 360,000 compounds, 0.72% hits; AID 624352;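 active means inhibition of the luminescence signal of 40% or more relative to plate controls, in a single-dose primary screen at 18.75 µM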
TWEAK-Fn14 inh = blocks TWEAK-Fn14 interaction in a reporter cell assay; TWEAK-stimulated Fn14 reporter cells, luciferase luminescence, 8 h; inhibition, % at 10 µM; 360,000 compounds, 2% hits; in the data active means inhibition above about 50%
Peg3 promoter = Peg3 promoter activity inhibition; inhibition, % at 20 µM; HeLa PEG-Prom luciferase reporter, luminescence, overnight; 360,000 compounds, 1.7% hits; AID 588405;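 active means inhibition of at least 50% at 20 µM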
CF NFkB inh = inhibitors of cystic fibrosis induced NF-kB; KKLEB NF-kB-GFP reporter, PAF-induced, GFP fluorescence overnight; inhibition, % at 5 µM; AID 588850; 360,000 compounds, 0.86% hits;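 active means at least 50% inhibition at 5 µM, scaled per plate between neutral and stimulator controls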;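 further: PAF is a Pseudomonas aeruginosa culture filtrate used as stimulus; plate controls were PAF-stimulated DMSO wells for no effect and unstimulated DMSO wells for full effect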
An asterisk follows results filed as active; · = no result shown.

SMILES	TROY NFkB inh	KKLEB cytotox	HIF-2a block	TWEAK-Fn14 inh	Peg3 promoter	CF NFkB inh
Cc1ccc(/C=N/NC(=O)c2cccc(S(=O)(=O)N3CCOCC3)c2)o1	-6.4	-1.5	4.9	5.7	110.1*	6.1
Cc1cc2c(=Cc3ccc(N(C)C)cc3)c3ccccc3n2[n+]1C	40.5	7.3	68.9*	66.8*	97.0*	-131.9
COc1ccc(C2N(c3ccccc3)C(=O)C2(F)F)cc1OC (configuration not stated)	7.2	-5.6	16.0	-9.8	14.7	20.4
CN(C)c1ccc(/C=C/C(=O)c2ccccc2O)cc1	50.2*	-4.6	-287.7	58.4*	-200.3	-0.2
C=Cc1ncc(OC)c2c1[nH]c1ccccc12	10.3	-53.9*	31.4	23.7	80.5*	5.3
COc1cccc(C(=O)Oc2c(Br)cc(Br)cc2/C=N/NC(=O)c2cc(C)[nH]n2)c1	27.5	15.6	6.8	51.7*	44.2	-5.3
O=C(CNC(=O)c1ccccc1)c1ccccc1	-24.4	-10.3	-132.6	50.0*	-168.9	3.2
CSc1cccc(NC(=S)N(CCCN2CCCC2)Cc2cccn2Cc2ccc(Cl)cc2)c1	-9.1	-13.2	-10.3	-14.3	107.5*	17.1
C=CCNc1ccc(N2C(=O)CCCC2=O)cc1[N+](=O)[O-]	12.6	3.6	12.9	73.5*	0.0	-14.8
COC(=O)CN(C)C(=O)c1ccc2nc(Cc3cccc(Cl)c3)oc2c1	-46.7	-1.3	-249.4	-30.8	-249.1	8.2
Oc1cccc(-c2nc3ccccc3s2)c1	15.8	-10.9	-106.7	54.2*	-148.1	-8.0
CCCCCN(C(=O)CCC(=O)OCC(=O)c1ccc(C(C)CC)cc1)c1c(N)n(CCCC)c(=O)[nH]c1=O (configuration not stated)	-16.9	-18.6	-14.7	-24.9	-35.4	15.1
COc1cccc(NC(=O)/C=C/c2ccco2)c1	-24.2	-0.1	-303.2	-4.6	-296.3	0.2
COc1cc2c3c(c1OC)C(=O)CC3CCCC2 (configuration not stated)	3.7	-5.2	-9.3	-1.3	2.8	-28.6
Cc1ccc(S(=O)(=O)CCC(=O)OCc2cc(=O)oc3cc(C)ccc23)cc1	8.1	-19.3	-20.8	50.0	-14.4	10.8
O=C(CN1C(=O)CCC1=O)Nc1nc(-c2ccccn2)cs1	0.9	-5.3	9.9	12.1	5.1	-30.2
O=C(N[C@H](CO)Cc1ccccc1)c1ccco1	9.5	4.6	-2.2	5.5	-23.6	20.4
C=CCn1c(SCC(=O)Nc2ccccc2OC)nc2c([nH]c3ccccc32)c1=O	18.6	-57.0*	15.3	-1.6	7.3	55.4*
CC1(C(=O)Nc2ccc(F)cc2F)CCN1C(=O)CCC1CCCC1 (configuration not stated)	6.9	-0.9	15.9	-5.7	10.8	-6.0
COc1cc2c(cc1N/C=C(\C#N)c1nc(-c3ccccc3)cs1)oc1ccccc12	-26.7	-18.0	11.9	-22.1	61.0*	1.1
O=c1cc(C(F)(F)F)[nH]c2ccc(OC(F)(F)F)cc12	48.3	-4.4	-15.4	-3.9	37.6	26.4
C1CCCCCC(NCCN2CCNCC2)CCCCC1	4.5	-10.6	-1.5	-38.0	100.9*	14.8
CCCN=C1N(C)C[C@@H]2[C@@H]3C(=O)N(C)C(=O)[C@@H]3[C@](C)(C(=O)OC)N12	7.5	5.8	9.7	12.7	-8.7	-5.9
O=C(NCCn1cc(SCc2ccc(F)cc2)c2ccccc21)c1ccccc1F	27.7	-2.2	-23.2	51.1*	23.1	9.2
COC(=O)c1ccc(N/C=C\C(=O)c2ccc3c(c2)OCO3)cc1	-37.1	-7.2	-66.2	1.0	-123.6	-22.5
SMILES	TROY NFkB inh	KKLEB cytotox	HIF-2a block	TWEAK-Fn14 inh	Peg3 promoter	CF NFkB inh
Cc1cc(C)cc(C(=O)N(CCc2ccccc2)C2CC3CCC(C2)N3C)c1 (configuration not stated)	6.5	-6.7	2.1	10.6	-0.5	9.8
CCCCCCCCCCS(=O)(=O)N/N=C/c1ccc([N+](=O)[O-])cc1	51.0*	5.3	0.1	3.7	6.4	-6.2
C[C@@H]1CCCCO[C@H](CN(C)S(=O)(=O)c2ccc(F)cc2)[C@@H](C)CN([C@H](C)CO)C(=O)c2cc(NC(=O)Nc3ccc(C(F)(F)F)cc3)ccc2O1	1.9	3.5	-1.1	14.2	20.1	-9.5
Cc1cccc2cc(-c3nc4ccc(C(=O)O)cc4[nH]3)c(=O)oc12	0.9	-3.4	-23.7	85.2*	22.5	-3.8
COc1ccc(Cl)cc1NC(=O)CCN1C(=O)C2C3CCC(C3)C2C1=O (configuration not stated)	0.1	6.6	7.9	19.0	4.4	-2.3
NC(CCc1ccccc1)c1csc(Nc2ccc(C(F)(F)F)cn2)n1 (configuration not stated)	-7.8	-12.1	14.8	-17.0	109.6*	18.3
CCOC(=O)c1sc(NC(=O)CSc2nc3c(c(=O)n2-c2ccc(C)cc2)SCC3)c(C(=O)OCC)c1C	-1.8	-60.0*	1.2	-33.1	-1.0	30.4
Cc1cc(C(C)(C)C)cc(S(=O)(=O)NCCO)c1C	·	4.1	13.6	85.2*	17.6	7.6
CC(=O)c1sc(NC(=O)C2COc3ccccc3O2)nc1C (configuration not stated)	56.2*	-0.1	-9.7	87.4*	-78.0	19.2
COC(=O)C[C@@H]1CC[C@@H](NS(=O)(=O)c2ccc(OC)cc2)[C@@H](CO)O1	·	·	4.5	·	·	·
Cc1ccn2c(NCc3ccccc3)c(-c3cccc(SC4CCCCC4)c3)nc2c1	-36.9	0.2	-63.6	-26.7	-45.9	14.8
COc1ccc(NC(=O)CN(C)C(=O)Cc2ccc3c(c2)CCC3)cc1	8.2	6.8	8.4	12.4	-10.7	2.7
CN(C(=O)COC(=O)c1cccc(S(=O)(=O)N(C)c2ccccc2)c1)C1CCCCC1	15.3	-13.6	2.2	19.6	12.7	12.8
Cc1ccc2nc(-c3cccc(SC4CCCCC4)c3)c(NCc3ccccc3)n2c1	-18.2	-8.6	-45.3	17.0	67.5*	38.8
CN(c1cccc(NC(=O)CN(c2ccc(C34CC5CC(CC(C5)C3)C4)cc2)S(C)(=O)=O)c1)S(C)(=O)=O	22.6	1.6	-55.9	60.7*	5.2	-21.3
COc1c(Br)cc([N+](=O)[O-])c(OC)c1C(=O)NC(=O)Nc1cc(Cl)cc(Cl)c1	52.0*	-19.7	18.9	12.8	46.0	30.4
CC1CCCC(NC(=O)CSc2n[nH]c(=O)n2Cc2ccccc2)C1C (configuration not stated)	-11.5	1.3	16.1	-10.8	19.4	2.6
CC(NC(=O)CCNS(=O)(=O)c1cccc2nsnc12)c1ccccc1 (configuration not stated)	19.8	5.7	0.8	54.1*	2.9	-4.2
CSc1ccc2c(c1)C(N1CCN(C)CC1)Cc1ccc(F)cc1S2 (configuration not stated)	14.5	-24.9	-14.2	-72.1	115.2*	10.7
COc1cc(/C=C2\SC(=Nc3ccccc3)N(CCc3c[nH]c4ccccc34)C2=O)ccc1OC(C)C(=O)O (configuration not stated)	58.8*	-17.4	1.5	45.2	3.0	-36.3
CC(CC(=O)O)CC(=O)Nc1ccc(Br)cc1 (configuration not stated)	0.4	-6.8	24.4	4.0	13.2	7.7
